# Test results taken from the supplement of paper PMC11402862.
# Tested on: PPARalpha LBD (GAL4 fusion)
# Experiment: luciferase reporter transactivation, fold of solvent control; higher = stronger receptor activation
# Details: HEK293T, exposure time: 24 h
# Procedure: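 HEK293T cells were transiently transfected with a GAL4-DBD fused to the ligand-binding domain of a human nuclear receptor (PPARα, PPARγ, PPARδ, FXR, LXRα, PXR, RARα or CAR), the GAL4-(UAS)5-TK firefly luciferase reporter and a Renilla luciferase normalisation plasmid. Cells were exposed to compound for 24 h in 0.5% DMSO. Firefly/Renilla luciferase was expressed as fold of the solvent control (=1). Values are the mean of 2-3 biological replicates; receptor agonists were used as positive controls.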
SMILES,luciferase reporter transactivation (concentration: 1 µM),luciferase reporter transactivation (concentration: 5 µM),luciferase reporter transactivation (concentration: 10 µM),luciferase reporter transactivation (concentration: 25 µM),luciferase reporter transactivation (concentration: 50 µM),luciferase reporter transactivation (concentration: 100 µM),luciferase reporter transactivation (concentration: 250 µM),luciferase reporter transactivation (concentration: 500 µM)
O=S(=O)(O)CCC(F)(F)C(F)(F)C(F)(F)C(F)(F)C(F)(F)C(F)(F)C(F)(F)C(F)(F)F [8:2 fluorotelomer sulfonic acid],1.07,1.09,1.18,1.29,1.33,1.97,1.6,1.31
OCCC(F)(F)C(F)(F)C(F)(F)C(F)(F)C(F)(F)C(F)(F)F [6:2 fluorotelomer alcohol],0.709,0.741,0.818,0.925,0.748,0.765,0.656,0.825
O=C(O)C(F)(F)C(F)(F)C(F)(F)C(F)(F)F [perfluoropentanoic acid],1.14,1.05,1.12,1.18,1.15,1.31,1.35,1.58
O=S(=O)(O)CCC(F)(F)C(F)(F)C(F)(F)C(F)(F)C(F)(F)C(F)(F)F [6:2 fluorotelomer sulfonic acid],1.06,0.983,1.08,1.08,1.13,1.78,–,–
CC(C)(Sc1ccc(CCN(CCCCC2CCCCC2)C(=O)NC2CCCCC2)cc1)C(=O)O,46,–,–,–,–,–,–,–
